Test results as given in PMC5540273 (PLoS ONE, 2017).

system: TNK1; conditions: concentration: 1 μM, replicates: in singlicate; n = 1
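Note: KINOMEscan kinase panel screen.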

Row | Structure (SMILES) | %Inh
1 | Cn1cc(-c2ccc3c(c2)CCN3C(=O)Cc2cccc(Cl)c2)c2c(N)ncnc21 [GSK2606590] | 11%
2 | COc1ccc(-c2coc3ccc(-c4nnc(SCc5ccc(OC)c(C(F)(F)F)c5)o4)cc23)cc1 | 9%
3 | CCS(=O)(=O)c1ccc(OC)c(Nc2nccc(-c3c(-c4cccc(NC(=O)c5c(F)cccc5F)c4)nn4ncccc34)n2)c1 [GSK326180] | 85%
4 | O=C(Nc1cccc(-c2nn3ccccc3c2-c2ccnc(Nc3cccc(C(F)(F)F)c3)n2)c1)c1c(F)cccc1F [GSK292658] | 75%
5 | NCCCC(NC(=O)c1cc(Br)c(-c2ccnc3[nH]ccc23)s1)c1ccccc1.O=C(O)C(F)(F)F.O=C(O)C(F)(F)F (centres unmarked) [GSK1287544] | 0%
6 | CC(=O)Nc1nc2cnc(Nc3cc(NC(=O)c4cccc(C5(C#N)CC5)c4Cl)ccc3C)nc2s1 | 88%
7 | COc1ccc(CNC(=O)NC2CCN(c3ccnc(Nc4ccc(F)cc4)n3)CC2)cc1 [GSK1379788] | 9%
8 | Clc1ccc(-c2nn3ncccc3c2-c2ccnc(Nc3ccc4c(c3)OCCO4)n2)cc1 [GW829116] | 46%
9 | CC(C)(C)c1ccc2nccc(Nc3cccc(O)c3)c2c1 [GW856795] | 19%
10 | COc1cc(Nc2nccc(N3CCC(NC(=O)Nc4cccc(C(C)=O)c4)C3)n2)cc(OC)c1OC (centres unmarked) [GSK1379753] | 21%
11 | COc1cc(Nc2nccc(-c3c(-c4cccc(NC(=O)c5c(F)cccc5F)c4)nn4ccccc34)n2)cc(OC)c1OC [GSK323521] | 0%
